Measurements taken from ChEMBL document CHEMBL3988442, “University of Dundee, Small-Polar-MMV Screening Library” (2021).

Columns and labels:
[1] = molecular target: T1, Aspartate--tRNA(Asp/Asn) ligase (Mycobacterium tuberculosis (strain ATCC 25618 / H37Rv)) (UniProt P9WFW3); experiment: Assay for Asp RNA synthetase-1 from Mycobacterium tuberculosis; type: functional; design: scale not given: direction of the effect not stated beside the values; conditions: 30 µM; note: in the data most compounds retested in dose-response had high values
T1 sequence (whole entry): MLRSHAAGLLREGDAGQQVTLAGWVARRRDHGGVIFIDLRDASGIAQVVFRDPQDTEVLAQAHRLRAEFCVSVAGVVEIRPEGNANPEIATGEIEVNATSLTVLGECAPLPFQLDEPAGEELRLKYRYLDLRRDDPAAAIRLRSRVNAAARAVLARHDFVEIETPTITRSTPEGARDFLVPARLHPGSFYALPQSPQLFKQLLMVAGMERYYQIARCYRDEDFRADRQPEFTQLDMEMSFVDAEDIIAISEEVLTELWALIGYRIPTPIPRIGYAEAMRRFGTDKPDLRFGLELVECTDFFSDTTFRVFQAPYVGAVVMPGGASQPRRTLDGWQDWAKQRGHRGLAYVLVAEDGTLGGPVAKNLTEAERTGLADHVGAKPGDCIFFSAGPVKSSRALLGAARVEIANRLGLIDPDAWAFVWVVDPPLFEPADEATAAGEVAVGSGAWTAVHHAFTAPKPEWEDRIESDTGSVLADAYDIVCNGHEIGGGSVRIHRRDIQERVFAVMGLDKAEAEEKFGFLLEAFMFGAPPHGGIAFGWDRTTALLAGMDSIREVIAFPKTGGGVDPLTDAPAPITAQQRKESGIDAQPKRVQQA

[2] = molecular target: Shiga toxin 2 (Escherichia coli O157:H7) (UniProt P09385+P09386); experiment: E. coli 0.157:H7 Shiga Toxin SOP - stx2 screening assay; type: functional; design: scale not given: direction of the effect not stated beside the values; conditions: 30 µM

Compound | Percent Effect [1] | Percent Effect [2]
Cc1ccccc1OCCC(=O)N1CCCC(n2cncn2)C1 (centres undefined) | -3.32% | 2.85%
Cn1cc(CN2CCCN(C(=O)c3cc(Cl)cn3C)CC2)cn1 | -4.75% | 22.7%
CCC1=N[C@@]2(CC[C@@H]3CN(CC4CC4)C[C@@H]32)C(=O)N1C | -1.79% | 6.84%
CN1[C@@H](C(=O)NCC2CC2)C[C@@H]2CN(Cc3ccco3)C[C@@H]21 | 2.69% | -1.45%
COc1ccccc1CC1CCCN(CCC#N)C1 (centres undefined) | -3.31% | 32.8%
CC(C)C(=O)N1CCN(C(=O)c2cscn2)[C@H]2CS(=O)(=O)C[C@H]21 | -8.33% | -5.71%
Cn1cc(CN2CC[C@@H]3[C@@H](CCC(=O)N3CCC3=CCCCC3)C2)cn1 | 0.0912% | -13%
CC(=O)N1CCN(C(=O)CCCc2nc(C(C)C)no2)CC1 | 5.17% | -7.36%
CC(Cn1cccn1)NC(=O)NCc1ccc(S(N)(=O)=O)cc1 (centres undefined) | 6.49% | 14.9%
O=C(CCc1nccs1)N1CCN(c2cccnn2)CC1 | -2.05% | 12.9%
CCN1CCN(CC(O)c2ccc(OC(F)(F)F)cc2)CC1 (centres undefined) | 5.22% | -5.3%
CCCC1(CO)CCCN(c2ncccc2F)C1 (centres undefined) | 0.836% | -7.35%
Cn1cc(CNCC2Cn3nnc(-c4ccccc4)c3CO2)cn1 (centres undefined) | 5.57% | -42.7%
CC(C(=O)N1CCCN(c2ncccc2C#N)CC1)n1cccn1 (centres undefined) | -4.27% | 31.7%
COCC1CN(Cc2cc(C)on2)Cc2cn(C)nc21 (centres undefined) | 1.83% | -2.41%
Cc1cc(C)n(CC(C)CNC(=O)[C@@H](C)NC(=O)OC(C)(C)C)n1 (some centres undefined) | -1.38% | 9.62%
CCCc1nc(CN2CCCC2Cn2cncn2)cs1 (centres undefined) | -4.65% | -7.55%
O=C(NCCNc1ncccn1)N1CCN(Cc2cccnc2)CC1 | 6.28% | -6.42%
CN(Cc1ccsc1)C(=O)CN1CCCC1Cn1cccn1 (centres undefined) | 2.25% | -9.42%
Cc1noc(C)c1CN1CCN(CC2CC2)c2ncccc2C1 | 2.1% | 0.649%
COCc1c(C(=O)O)nnn1Cc1cccc(C(F)(F)F)c1 | -5.23% | -31%
Cc1nccn1C1CCCN(C(=O)c2ccc(N3CCCC3)nn2)C1 (centres undefined) | 2.5% | 17.8%
CCc1nc(CCNC(=O)NC2CC2)sc1C | 5.19% | -0.181%
CC1=N[C@@]2(CC[C@@H]3CN(CC(=O)N(C)C)C[C@@H]32)C(=O)N1CC(C)C | -0.203% | -75.1%

Compound | Percent Effect [1] | Percent Effect [2]
CNC(=O)c1cnc(/C=C/c2cc(OC)c(OC)c(OC)c2)s1 | -0.971% | -44.8%
Cn1cccc1CCC(=O)N1CCC2(CC1)c1ccccc1CC2O (centres undefined) | 2.11% | -22.3%
O=C(c1cccc(NCCO)c1)N1CCOCC1 | 7.13% | -69.6%
COc1ccc(S(=O)(=O)N2CCCC3(CCCN3S(C)(=O)=O)C2)cc1 (centres undefined) | -2.13% | 0.605%
O=C(O)CCc1cc2n(n1)CCCN(C(=O)c1ccc3cc[nH]c3c1)C2 | -1.19% | -1.98%
CC(NC(=O)CCc1cccs1)c1nnc2n1CCC2 (centres undefined) | -0.379% | 3.4%
COCCN1CCN(Cc2noc(C3CC3)n2)CC1C (centres undefined) | -6.85% | -12.1%
OCCC1CN(C2CCC2)CCN1C1CCCC1 (centres undefined) | -1.5% | 7.89%
CCn1c(CN2CCN(CC(N)=O)CC2)nc2c(F)cccc21 | -3.37% | 6.95%
Cc1nccc(-c2cccc(NCC(=O)N3CCc4sccc4C3)c2)n1 | -0.955% | 8.31%
O=C(O)CC1CN(Cc2ccccc2)CCO1 (centres undefined) | -0.183% | -5.59%
c1cnc(-c2cnc(N3CCSCC3)nc2C2CC2)cn1 | 1.07% | 4.88%
Cc1cc(CN2CCCC2Cn2cncn2)no1 (centres undefined) | -4.72% | -0.0947%
CNC(=O)NC(=O)CN1CCC(c2cccc(F)c2)C1 (centres undefined) | -0.433% | 19.2%
Cc1cnn(CCNCc2ccc(C#N)cc2F)c1 | -3.18% | 6.24%
CC(C)(C)c1ccn(C2(C(=O)O)CCN(c3nccc(N)n3)CC2)n1 | 3.12% | -19.9%
Cc1nc(C)n(C2CCCN(C(=O)c3ccc(N(C)C)nn3)C2)n1 (centres undefined) | 0.605% | 11.2%
O=C(NCC1CCCO1)c1c(-n2cnnn2)sc2c1CCC2 (centres undefined) | 1.11% | 2.95%
CCCc1nc(NCCCO)c2c(n1)c(C)nn2CC | -5.08% | -4.19%
Cc1noc(C)c1CCC(=O)NC(C)c1nnc2n1CCC2 (centres undefined) | -0.635% | -3.03%
CCn1cc(CN2CCCC(CO)(CCc3ccccc3)C2)c(C)n1 (centres undefined) | 0.494% | -5.78%
Cc1cc(C)n(C2CN(CC(O)c3ccc4c(c3)OCO4)C2)n1 (centres undefined) | -5.92% | 7.61%
CC(C)c1nn(C)c(Cl)c1CNC1CCOc2ccccc21 (centres undefined) | 1.57% | 27.5%
